# fixLJ activator = activators of Burkholderia fixLJ two-component system, primary screen, B. multivorans, GFP reporter | hit rate 0.3% among 29,000 | z-score (no concentration beside the values) | B. multivorans fixK-promoter GFP reporter, 18 h; stronger effect = higher value;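 active means replicate mean overnight rise in green fluorescent reporter signal, 3 or more SD over negative controls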
# Active calls of the source: *. Only a selection was taken, and hits are over-represented in it overall.
SMILES,fixLJ activator
O=C(Cn1ncc2c3ccccc3n(Cc3cccc(Cl)c3)c2c1=O)NCCC1=CCCCC1,13*
COc1ccc(S(=O)(=O)N2CCN(c3cccc(C)c3C)CC2)c2ccccc12,-0.15
O=C(NCCCc1nc2ccccc2o1)C1Cc2ccccc2O1 (stereo not given),0.11
CCCCCn1c(=N)c(S(=O)(=O)c2ccc(C)cc2)cc2c(=O)n3cc(C)ccc3nc21,-1.4
COc1ccccc1CNC(=O)CCc1c(C)c2cc3c(C)c(C)oc3cc2oc1=O,3.5*
CN(C)CC(O)c1cc2n(n1)CCCN(C(=O)CCc1cccnc1)C2 (stereo not given),-1.8
O=C(CC1C(=O)N(c2ccccc2)C(=O)N1CCC1=CCCCC1)Nc1ccc(F)cc1 (stereo not given),1.1
OCCNc1nc(C2CCOC2)cc(N2CCC(c3ccncc3)CC2)n1 (stereo not given),-1.4
CCC(C)n1c(=N)c(S(=O)(=O)c2ccccc2)cc2c(=O)n3ccccc3nc21 (stereo not given),-2.8
O=C(Cn1ncc2c3ccccc3n(Cc3ccc(F)cc3)c2c1=O)NC1CCCCCC1,-2.4
CN1CCN(C(=O)Cn2ncc3c4ccccc4n(Cc4ccc(Cl)cc4)c3c2=O)CC1,1.2
O=C(CC1CC1)NC1COCC1Cc1ccnc2ccccc12 (stereo not given),-1.2
O=C(CN1CCC(O)[C@@](Cc2ccccc2)(C(=O)O)C1)NC1CCCCC1 (stereo not given in full),-0.11
C[C@H](N)[C@H](O)c1cccc(O)c1,-1.5
CN1CCN(C(=O)Cn2ncc3c4ccccc4n(Cc4ccc(F)cc4)c3c2=O)CC1,-1.7
Fc1ccc(NCc2nc3ccccc3n2CCOc2ccccc2Cl)cc1,3.3*
CN1CCCC(CCC(=O)N2CCc3nc(-c4ccccc4)[nH]c3C2)C1 (stereo not given),1.2
Cc1cccc2cc(-c3nccn3CCN3CCOCC3)c(=O)[nH]c12,-0.82
O=C(c1cnc(-c2cccnc2)nc1)N1CCC2OCc3cnnn3C2C1 (stereo not given),-0.61
COc1ccc(NC(=O)CC2C(=O)N(c3ccccc3)C(=O)N2CCC2=CCCCC2)cc1 (stereo not given),-1.8
Cc1c(F)cccc1CN1CCCC(c2nnc(Cn3ccnc3)n2C)C1 (stereo not given),-0.37
CC(=O)N1CCC(C(=O)N2CC(O)C(Cc3ccc4ccccc4n3)C2)CC1 (stereo not given),-0.53
CC(NC(=O)N(C)CC1(CO)CCC1)c1nc(-c2ccc(Cl)cc2)no1 (stereo not given),-1.4
COc1ccc(NC(=O)c2cc(-c3ccc4c(c3)OCO4)on2)c(OC)c1,-0.07
CN(Cc1ccccc1)C(=O)CSc1c2c(nc3ccc(Cl)cc13)CCCC2,0.91
SMILES,fixLJ activator
O=C(Nc1onc2c1CCCC2)c1ccc(Cl)cc1,-1.3
COc1cc(C(=O)Nc2ccc(CC(=O)NC3CC3)cc2)ccc1C,-2.4
O=C(Cn1ncc2c3ccccc3n(Cc3ccccc3F)c2c1=O)N1CCCCC1,-0.13
Cc1ccc(CN2COc3ccc4c(-c5ccccc5)cc(=O)oc4c3C2)cc1,-0.47
NC(=O)c1nc(CNC(=O)Nc2cccc(C(=O)N3CCCCC3)c2)no1,-0.23
Cc1ccccc1Cn1c2ccccc2c2cnn(CC(=O)N3CCC(C)CC3)c(=O)c21,-2.8
Brc1ccc(-n2nc(-c3ccccc3)c3cnc4cc5c(cc4c32)OCO5)cc1,1
COc1ccc(NC(=O)CSc2oc(-c3cccs3)nc2S(=O)(=O)c2ccccc2)c(OC)c1,3.7*
CC(=O)c1ccc(N2CCN(C(=O)C3CCCN(S(=O)(=O)c4ccc(Br)s4)C3)CC2)cc1 (stereo not given),-1.1
Cc1ccc(S(=O)(=O)N(CCc2ccccc2)CC(=O)Nc2ccc(Br)cc2)cc1,3.1*
O=C(Cn1ncc2c3ccccc3n(Cc3cccc(Cl)c3)c2c1=O)NC1CCCCCC1,23*
COc1ccccc1Nc1nc2ccc(Cl)cc2nc1-n1nc(C)cc1C,3.2*
C=CCC(CC=C)(CNC(=O)C(=O)Nc1cc(C)ccc1OC)c1ccc(OC)c(OC)c1,1.3
CCc1ccc(CN(C)C(=O)CSc2nncn2C)nc1,-1.7
CCC(CO)N(Cc1cccnc1)C(=O)NCc1cccs1 (stereo not given),-0.31
COc1ccc(C(=O)NC(c2cnn(C)c2)C2CC(O)C2)cc1O (stereo not given),1.8
COc1ccc(Nc2nc3ccccc3nc2NS(=O)(=O)c2ccc(C)cc2)c(OC)c1,-0.4
COC(=O)Cc1cc(C2CCN(C(=O)c3nc4c(s3)CCCC4)CC2)n[nH]1,-0.32
O=C(Cn1ncc2c3ccccc3n(Cc3ccc(Cl)cc3)c2c1=O)N1CCCCCC1,6.4*
Cc1ccc(C)c(N2CCN(C3=C(c4ccccc4)C(=O)c4ccccc43)CC2)c1,0.03
O=c1oc2c3c(ccc2c2ccccc12)OCN(Cc1cccc(Cl)c1)C3,-0.72
N#C/C(=C\c1ccc(-c2ccccc2C(=O)O)o1)c1nc2ccccc2[nH]1,-1.6
COc1ccc(NC(=O)CSc2oc(-c3ccco3)nc2S(=O)(=O)c2ccccc2)c(OC)c1,6.8*
COc1ccc(NC(=O)CSc2oc(-c3cccs3)nc2S(=O)(=O)c2ccc(C)cc2)c(OC)c1,-1.3
CCC(C)n1c(=N)c(S(=O)(=O)c2ccc(C)cc2)cc2c(=O)n3cc(C)ccc3nc21 (stereo not given),5.7*
SMILES,fixLJ activator
COc1ccc(OCC2CCCN(C(=O)c3ccc4nc(C)[nH]c4c3)C2)cc1 (stereo not given),3.4*
CC(C)c1nccn1CCCNC1CCN(C(=O)c2cccs2)CC1,-1.7
CNC(=O)c1ccc(C)c(NC(=O)NC2CCCN(C(=O)c3ccco3)C2)c1 (stereo not given),0.35
O=C(Cc1ccccc1)Nc1c(C(=O)c2ccccc2)oc2ccccc12,3.1*
CCOC(=O)C1CCN(C(=O)Cn2ncc3c4ccccc4n(Cc4ccccc4)c3c2=O)CC1,-2.4
COC(=O)c1ccc(NC(=O)CN(CCc2ccccc2)S(=O)(=O)c2ccc(OC)cc2)cc1,3
CN1CCc2nc3sc(C(=O)c4ccc(F)cc4)c(N)c3cc2C1,0.72
CCOCC(=O)N1CCCC(c2nccn2Cc2ccncc2)C1 (stereo not given),1.2
